The list is not random: actives were taken first. Their share in the collection is about 8.7%.
Pf growth 48h: Primary qHTS for delayed death inhibitors of the malarial parasite plastid, 48 hour incubation. P. falciparum luciferase growth in erythrocytes, 48 h. Potency, µM (titrated, usually from 28.7 µM), inactives show at the highest dose activity change, negative = inhibition, actives largely listed as inhibitors. 310,000 compounds, 5.9% hits. AID 504832, 2011
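Luciferase-expressing P. falciparum in infected erythrocytes (2% hematocrit, 0.1% parasitemia final) in RPMI 1640/0.5% Albumax were exposed to compound for 48 hours at 37 C, 5% CO2; growth read as luminescence.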
Pf growth 96h: Primary qHTS for delayed death inhibitors of the malarial parasite plastid, 96 hour incubation | P. falciparum luciferase reporter growth, 96 h | Potency, µM (series often up to 28.7 µM), for inactives: at the highest dose activity change, negative = inhibition, most hits filed as inhibitors | 320,000 compounds, 6.9% hits
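Plates of compound plus infected erythrocytes (2% hematocrit, 0.05% parasitemia final) incubate 96 hours, 37 C, 5% CO2. Detection reagent added; reduced luminescence from the parasites' luciferase reporter flags inhibition.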
VACV mCherry inh: qHTS for Stage-Specific Inhibitors of Vaccinia Orthopoxvirus: mCherry Reporter Primary qHTS. 310,000 compounds, 0.63% hits. Potency, µM (highest dose often 36.5 µM), for inactives: at the highest dose activity change, negative = inhibition, most hits filed as inhibitors. AID 720579, 2013. Vaccinia virus mCherry reporter infection, fluorescence; calls by dose curve; tested in A549 cells; further: nearly all actives have a fitted effect of over 35% in size
AMA1-RON2 inh: qHTS for Inhibitors of AMA1-RON; Towards Development of Antimalarial Drug Lead: Primary Screen | Plasmodium falciparum AMA1 (3D7) - RON2 peptide interaction | AlphaScreen AMA1-biotinylated RON2 peptide binding | Potency, µM (doses to about 58.2 µM), for the others: at the highest dose activity change, negative = inhibition, hits mostly inhibitors | 360,000 compounds, 0.2% hits;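 further: 0% = vehicle wells and -100% = peptide control; nearly all actives have a fitted effect of over 45% in size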
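AMA1 (3D7) with his tag at 25 nM final met compounds first, then biotinylated RON2 peptide at 25 nM; detection used donor plus acceptor beads, 10 µg/mL apiece, read by AlphaScreen after 30 min at room temperature.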
VACV Venus inh: qHTS for Stage-Specific Inhibitors of Vaccinia Orthopoxvirus: Venus Reporter Primary qHTS | 330,000 compounds, 0.46% hits | Potency, µM (series often up to 36.5 µM), for inactives: at the highest dose activity change, negative = inhibition, actives largely listed as inhibitors | Vaccinia virus Venus reporter expression, fluorescence | AID 720580, 2013; calls by dose curve; tested in A549 cells; further: nearly all actives have a fitted effect of over 30% in size
Active calls of the source: *; i = inactive; u = inconclusive; x = not tested or not shown; [ ] = another dose, or the depositor's remark. Unless noted, the call rests on the fitted dose curve; in most records, active means well fitted curve in the direction sought with a large enough effect; inconclusive means small, poorly fitted or top-dose-only effect, or another doubt; inactive means no such curve, though single readings can be large; an effect the other way counts as inactive or inconclusive. Unless noted, on the % scale 0 is the no-effect control and ±100 the full control effect; potency means the concentration at half of the fitted maximal effect.

SMILES	Pf growth 48h	Pf growth 96h	VACV mCherry inh	AMA1-RON2 inh	VACV Venus inh
COC(=O)c1cccc(C23CC4(C2)[C@H](CN(Cc2cccnc2)[C@@H]4c2ccccc2)C3c2ccc(C(F)(F)F)cc2)c1 (stereo not given in full)	2.3µM*	u	u	8%	u
CC(C)Nc1nc(-c2cccnc2)nc(-c2ccc(Cl)cc2)c1C#N	0%[0.00184 µM]	2.3µM*	i	13%	-10%
CCC(SC1=N/C(=C/c2ccccc2)C(=O)N1c1ccccc1)C(=O)Nc1cc(C)on1 (stereo not given)	5.9µM*	10%	-30%	1%	-29%
Cn1c(N)c(C(=O)COC(=O)Cc2ccsc2)c(=O)n(C)c1=O	20%	10µM*	-9%	23%	1%
O=C(Nc1cccc(C(F)(F)F)c1)c1cc(-c2ccc(Cl)s2)nc2ccccc12	x	x	-11%	x	-8%
COc1ccc(C(=O)C[n+]2ccccc2Cl)cc1	x	x	-14%	x	-5%
CCc1ccc(S(=O)(=O)c2cnc3ccc(OC)cc3c2N2CCCC(C)C2)cc1 (stereo not given)	x	x	i	x	-15%
O=C(c1cccc(C(=O)N(c2ccccn2)C2CCCCC2)c1)N(c1ccccn1)C1CCCCC1	12µM*	-27%	-26%	2%	-24%
CCCOc1ccc(C(=O)NNC(=S)NC(=O)c2ccccc2[N+](=O)[O-])cc1	-13%	35%	0%	61%	-18%
CCCNC(=O)c1ccc(CN2CCc3ccccc3C2)cc1	10µM*	249%	x	-1%	-11%
CC1CCCN(C(=O)C23CCC(C)(C(=O)C2)C3(C)C)C1 (stereo not given)	8%	9.3µM*	-16%	0%	-7%
Cc1nc(-c2ccc(F)cc2)c(CC(=O)Nc2ccc(C)c(S(=O)(=O)N3CCOCC3)c2)s1	8.3µM*	9.3µM*	i	13%	-5%
CN1C(=O)Cc2cc(S(=O)(=O)N3CCOCC3)ccc21	-8%	4.7µM*	-12%	-4%	5%
COc1ccc(-c2noc(-c3ccc(NCc4ccco4)c([N+](=O)[O-])c3)n2)cc1OC	x	x	-6%	x	-10%
Cc1nc2ccc(C(=O)OCc3nnc(-c4ccccc4)o3)cc2nc1C	15%	13µM*	i	-15%	-5%
O=c1cc(-c2ccc(F)cc2)nc(SCc2nc(-c3cccc(C(F)(F)F)c3)no2)[nH]1	x	x	-12%	x	-5%
N#Cc1ccc(NC(=O)Nc2cccc(C#N)c2)cc1	12µM*	6.6µM*	-15%	6%	u
Cc1ccc(N2CC(NC(=O)c3ccc(Br)o3)CC2=O)cc1C (stereo not given)	x	x	-6%[7.34 µM]	x	-9%[7.34 µM]
CN1C[C@@H]2C(c3ccc(C(F)(F)F)cc3)C3(c4ccc(C#N)cc4)CC2(C3)[C@H]1c1ccccc1 (stereo not given in full)	12µM*	12µM*	u	-4%	-13%
COc1ccccc1-n1c(SCC(=O)N2CCOCC2)nc(O)cc1=O	u	u	-15%	-5%	-14%
O=C(CN1C(=O)COc2ccc(Cl)cc21)Nc1cccc(C(=O)O)c1	x	x	-8%	x	1%
Cc1ccc(C)c(N=Cc2cc3c(cc2[N+](=O)[O-])OCO3)c1	u	0.042µM*	4%	1%	-2%
CC(=O)c1ccc(NC(=O)c2cc3c([nH]c2=O)CC(c2ccccc2)CC3=O)cc1 (stereo not given)	x	x	-4%	x	-2%
CC(Cl)C(=O)N1c2ccccc2CCc2ccccc21 (stereo not given)	u	u	x	-3%	x
CC(=O)Nc1ccccc1-c1nc(CNC(=O)c2ccc(C)cc2)c(C)o1	x	x	-5%	x	-4%
SMILES	Pf growth 48h	Pf growth 96h	VACV mCherry inh	AMA1-RON2 inh	VACV Venus inh
COc1ccc(NC(=O)CCC(=O)N/N=C/c2ccc([N+](=O)[O-])s2)cc1	7.4µM*	u	u	1%	u
CCCc1nc(NCC2CCCO2)c2nnn(Cc3ccccc3)c2n1 (stereo not given)	15µM*	23%	x	13%	-11%
COC(=O)c1cc(-c2ccc(S(=O)(=O)N3CCCCC3)cc2)c(C(F)(F)F)s1	12µM*	u	x	31%	x
COc1ccc([C@]23Cc4ccccc4C(O2)C2=C(CCCC2=O)O3)cc1	u	1.5µM*	x	x	x
COC(=O)N1CCCc2cc(S(=O)(=O)NCc3ccccc3)ccc21	x	x	-11%	x	-6%
CCCN(CCC)C(=O)c1cc(-c2ccc3c(c2)OCO3)nc2ccccc12	x	1.7µM*	i	24%	-17%
CCOc1ccc(C(=O)NC(=S)N(Cc2ccccc2)Cc2ccccc2)cc1	u	2.6µM*	-8%	31%	-12%
Cc1occc1-c1nnc(SCC(=O)Nc2ccccc2)n1CCc1ccccc1	u	-11%	-28%	-6%	-15%
COc1ccc(-n2cnc3cc(NC(=O)c4ccco4)ccc32)cc1	x	2.3µM*	x	-8%	x
CCCC1=C(C(=O)OCC)C(c2ccc(OC)c(CSc3ccccn3)c2)C(C#N)=C(N)O1 (stereo not given)	9.3µM*	u	-6%	11%	-16%
COc1ccc(NC(=O)C2CCN(S(=O)(=O)c3ccc4c(c3)CCCC(=O)N4)CC2)cc1OC	x	x	2%	x	3%
O=C(CNc1ccccc1)N/N=C/c1ccc([N+](=O)[O-])o1	3.7µM*	2.6µM*	x	5%	x
CCc1ccccc1NC(=O)c1cc(S(=O)(=O)N2CCc3ccccc32)ccc1F	x	x	-6%	x	-17%
O=C(Nc1ccc(S(=O)(=O)N2CCCCC2)cc1)C1CCCN(C(=O)c2ccc(Cl)cc2)C1 (stereo not given)	u	12µM*	u	10%	u
O=C(Nc1cccnc1)c1ccc(F)cc1	18%	9%	u	-15%	-28%
COCCN1CCC(CNCc2cn(-c3cc(C)ccc3C)nc2-c2ccccc2)C1 (stereo not given)	4.7µM*	u	x	-5%	x
O=C(O)CCn1ncc2ccccc2c1=O	18%	-14%	-1%	3%	4%
CC(=O)Oc1ccc(N(C(C)=O)S(=O)(=O)c2ccccc2)c2ccccc12	x	x	u	-10%	-6%
O=C(NCc1cccs1)c1ccc(Cn2c(SCc3ccccc3)nc3cccnc32)cc1	x	x	-5%	x	-2%
O=C(c1ccc([N+](=O)[O-])o1)N1CCN(c2nc3c(Cl)cccc3s2)CC1	1.3µM*	1µM*	-28%	0%	-15%
CCc1ccc(NC(=O)c2cc(CN3CCOCC3)on2)cc1	x	x	-8%	x	-6%
